Screening data from PubChem.
Gal4-VP16 FLuc: VP16 counterscreen qHTS for inhibitors of ROR gamma transcriptional activity | Drosophila S2 Gal4-VP16 UAS-luciferase, luminescence, 20 h | Potency, µM (top dose mostly 53.6 µM), actives largely listed as inhibitors | 310,000 compounds, 3.5% hits | AID 2546, 2010;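 note: Gal4-VP16 expression switched on by copper sulfate through the metallothionein promoter; nearly all actives have a fitted effect of over 50% in size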
RORgamma inh: qHTS for inhibitors of ROR gamma transcriptional activity | 310,000 compounds, 5.4% hits | Nuclear receptor ROR-gamma (Mus musculus), P51450 | Potency, µM (series often up to 53.6 µM), most hits filed as inhibitors | Drosophila S2 Gal4-RORgamma UAS-luciferase reporter, 20 h; note: nearly all actives have a fitted effect of over 60% in size
Target sequence (P51450 whole entry, looked up, the tested form may be a part): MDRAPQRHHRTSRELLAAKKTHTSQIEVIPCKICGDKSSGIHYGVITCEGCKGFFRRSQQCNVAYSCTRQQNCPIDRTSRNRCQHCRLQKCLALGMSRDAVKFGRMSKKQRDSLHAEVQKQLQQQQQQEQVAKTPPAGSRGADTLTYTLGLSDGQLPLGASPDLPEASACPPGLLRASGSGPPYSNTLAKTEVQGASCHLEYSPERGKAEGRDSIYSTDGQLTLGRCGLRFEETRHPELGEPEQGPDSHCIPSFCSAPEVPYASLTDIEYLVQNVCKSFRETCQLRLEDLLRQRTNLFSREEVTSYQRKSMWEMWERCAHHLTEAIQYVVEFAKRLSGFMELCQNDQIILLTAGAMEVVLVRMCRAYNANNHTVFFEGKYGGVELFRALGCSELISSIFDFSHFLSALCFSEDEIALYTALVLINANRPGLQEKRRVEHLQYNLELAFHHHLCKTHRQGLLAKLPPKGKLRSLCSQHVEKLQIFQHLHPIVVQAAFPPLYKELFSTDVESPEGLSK
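Compounds are pin-transferred onto Drosophila Schneider cells expressing a copper-inducible Gal4–ROR gamma transactivation domain fusion. After 1 hr, copper sulfate is added to 700 uM final; luciferase is read 20 hr later.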
IL-1B inflam inh: qHTS for Inhibitors of Inflammasome Signaling: IL-1-beta AlphaLISA Primary Screen. THP-1 LPS/ATP IL-1B secretion, AlphaLISA, 16 h; stronger effect = lower value. activity change, % at 57.5 µM. 360,000 compounds, 4.7% hits. AID 743279, 2014; in the data active = activity change below about -50%; inconclusive = mostly about -30% to -49%
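Secreted IL-1B measured by AlphaLISA bead assay after 16 h compound exposure of THP-1 cells; compounds (final up to 57.5 uM) added 1 h before LPS (250 ng/mL) and ATP (1.25 mM) stimulation; lower signal means less secretion.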
SW480 rerep: A quantitative high throughput screen for small molecules that induce DNA re-replication in SW480 colon adenocarcinoma cells; SW480 DNA re-replication, Hoechst DNA content imaging, 48 h; Potency, µM (series often up to 46.1 µM), hits mostly activators; 340,000 compounds, 1.8% hits; AID 624297, 2012; note: nearly all actives have a fitted effect of over 55% in size
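Quantitative HTS format with DMSO vehicle controls; 48 hr drug incubation at 37 C, then 40 min Hoechst staining and scanning imager measurement at 405 nm excitation.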
MCF10A rerep: A quantitative high throughput screen for small molecules that induce DNA re-replication in MCF 10a normal breast cells; MCF 10A DNA re-replication, Hoechst nuclear intensity, 48 h; Potency, µM (top dose mostly 46.1 µM), usual class: activators; 350,000 compounds, 2.9% hits; note: nearly all actives have a fitted effect of over 50% in size
Large screens that a line does not name were inactive. Hits are enriched below; roughly 11% of the tested compounds scored in any of these assays. Unless noted, calls come from the whole dose curve; as a rule, active = well fitted curve in the direction sought with a large enough effect; inconclusive = small, poorly fitted or top-dose-only effect, or another doubt; inactive = no such curve, though single readings can be large; an effect the other way counts as inactive or inconclusive.

Cc1ccc(-c2nc3c(Cl)cc(C(F)(F)F)cn3c2Cc2ccsc2)cc1	none (no result: Gal4-VP16 FLuc, RORgamma inh, SW480 rerep, MCF10A rerep)
Cc1ccc(Nc2nc(-c3sc(N)nc3C)cs2)cc1	none
CC(CCc1ccccc1)NC(=O)CCNS(=O)(=O)c1ccccc1C(F)(F)F (configuration not stated)	none (no result: Gal4-VP16 FLuc, RORgamma inh)
C=CC[C@@H](CC(=O)N(CCO)Cc1ccccc1)C(=O)N[C@@H](C)COC(=O)[C@@H](CC=C)Cc1ccc(F)cc1	none (no result: Gal4-VP16 FLuc, RORgamma inh)
Cn1cnc2c(N/N=C/c3cccs3)ncnc21	Gal4-VP16 FLuc inconclusive, IL-1B inflam inh -91.1
CC(c1nc2ccccc2n1Cc1ccccc1)n1c(-c2cnccn2)nc2ccccc21 (configuration not stated)	none (no result: Gal4-VP16 FLuc, RORgamma inh, SW480 rerep, MCF10A rerep)
O=[N+]([O-])c1c(NCCCO)cc(Sc2ccc(Cl)cc2)c2nonc12	Gal4-VP16 FLuc 5µM, RORgamma inh 5µM, IL-1B inflam inh -106, MCF10A rerep 13µM
CCc1cccc(CC)c1NC(=S)NCCc1c(C)[nH]c2ccccc12	Gal4-VP16 FLuc 7.1µM, RORgamma inh inconclusive, SW480 rerep inconclusive, MCF10A rerep inconclusive
CC(=O)NC(C(=O)O)C(C)(C)SN=O (configuration not stated)	none (no result: IL-1B inflam inh, SW480 rerep, MCF10A rerep)
COc1cc(CC(=O)NCc2ccc3c(c2)OCO3)cc(OC)c1OC	none
Cc1ccc2c(=O)n3c(nc2c1)C(Cc1ccc(O)cc1)NC(=O)c1cccnc1-3 (configuration not stated)	none (no result: Gal4-VP16 FLuc, RORgamma inh, SW480 rerep, MCF10A rerep)
COc1ccc(CNC/C=C/c2ccccc2)cc1	none
CCc1cccc(NC(=O)CN(c2ccc(C)cc2)S(=O)(=O)c2c(C)noc2C)c1	MCF10A rerep 11.6µM
COc1ccc(C/C(N)=N/OC(=O)C(c2ccccc2)c2ccccc2)cc1OC	Gal4-VP16 FLuc inconclusive
O=C(c1ccco1)N1CCN(C(=O)N2c3ccccc3Sc3ccccc32)CC1	Gal4-VP16 FLuc inconclusive
S=C(N/N=C/c1cccc2ccccc12)Nc1cccc(Cl)c1	Gal4-VP16 FLuc 7.9µM, RORgamma inh 0.45µM, SW480 rerep inconclusive, MCF10A rerep inconclusive
C(=N\Nc1ncnc2sc3c(c12)CCC3)/c1cccs1	Gal4-VP16 FLuc 5.01µM, RORgamma inh 2.51µM (no result: IL-1B inflam inh, SW480 rerep, MCF10A rerep)
Cc1cc(C)cc(N(CCC(=O)Nc2nnc(C3CC3)s2)S(=O)(=O)c2ccc(Cl)cc2)c1	Gal4-VP16 FLuc inconclusive, SW480 rerep 23µM, MCF10A rerep inconclusive
O=C(O)c1ccc(N/N=C/c2cn(Cc3ccccc3F)c3ccccc23)cc1	SW480 rerep inconclusive, MCF10A rerep 21µM
CO[C@H]1COC(=O)[C@H](C)NC(=O)C/C=C\[C@@H](C)[C@H](OC)COC(=O)[C@@H](OCc2ccccc2)/C=C\[C@@H]1C	none (no result: IL-1B inflam inh, SW480 rerep, MCF10A rerep)
COc1ccc([C@]23Cc4cc(C#N)ccc4C(O2)c2c(cc(C)n(-c4ccccc4)c2=O)O3)cc1	none (no result: IL-1B inflam inh, SW480 rerep, MCF10A rerep)
COCCn1c(-c2ccccc2)nc2ccccc21	RORgamma inh inconclusive, SW480 rerep inconclusive, MCF10A rerep inconclusive
Cc1c(Cl)cccc1NC(=S)NCCc1ccccn1	Gal4-VP16 FLuc 8.9µM, RORgamma inh 2.5µM, MCF10A rerep inconclusive (no result: IL-1B inflam inh)
Cc1ccc(-c2nc(CS(=O)CC(=O)NC3CC3)c(C)o2)cc1 (configuration not stated)	MCF10A rerep 20.6µM
